PubChem BioAssay AID1508600 (Functional Genomics Laboratory (NCATS/FGL), 2020)
About 3,700 (7%) of roughly 53,000 sequences were called active.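 How the source made its calls: active means gene knockdowns whose robust z-score for IL-1 alpha signal is at least 2 or at most -2, so actives lie on both sides; inactive means the rest.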 This excerpt belongs to a sample that is enriched for actives.

Test: Components of the Cytosolic LPS Sensing Pathway: Gene Identification via Genome-wide siRNA Screen
Details: RAW264.7 macrophages, IL-1a HTRF, actives lie on both sides, screened at 100 nM (by protocol), cells primed 5 h with Pam3CSK4 first
Description: Non-canonical inflammasome activation by cytosolic LPS is a critical component of the host response to Gram-negative bacterial infection, however we lack a comprehensive understanding of the cellular processes that control this pathway. Here we describe a genome-wide siRNA screen to identify genes regulating the mouse macrophage IL-1 alpha response to cytosolic LPS.
RAW264.7 cells were maintained in complete DMEM media, comprising DMEM with 4.5 g/L glucose, 10% FBS (Gemini Bio-Products, West Sacramento, CA), 2 mM Glutamine (Lonza) and 20 mM HEPES (Lonza), hereafter complete DMEM.
The RNAi screen was conducted in 384-well format using the Ambion Silencer Mouse Genome siRNA Library (#4391425), which consists of three unique, nonoverlapping, nonpooled siRNAs for each of 17,000 gene targets. siRNA reagents ([…]) were stamped into 384-well white flat-bottom microplates (Corning, 3570) using a Velocity11 VPrep liquid handling system (Agilent) integrated into a BioCel robotic platform (Agilent) in columns 1-22, leaving columns 23-24 empty for negative (Ambion, Negative control #1) and positive (mouse Casp4) controls, respectively. The median value of each plate's negative control column was used to normalize sample wells, and the positive control was used to assess transfection efficiency and assay performance.
Lipofectamine RNAiMAX Transfection Reagent ([…]; Invitrogen) was added in […] serum-free, antibiotic-free media to plate wells using a Thermo Scientific Matrix WellMate and Microplate Stacker. Plates were incubated for 45 min at room temperature to allow for the sufficient formation of siRNA-lipid complexes. Cells were seeded at a density of 1x10^4 cells per well in 20 microL media containing 20% (vol/vol) FBS without antibiotics. The final concentration of siRNA in each well was 100 nM. Cells were cultured for 48h at 37 degrees C in 5% CO2 before addition of […] of TLR ligand Pam3CSK4 for 5 hours. The medium was then removed, replaced with […] growth media and cell were transfected with […] of LipidA and TransIT-TKO (Mirus) for 24 hour. At the end of the LipidA treatment, […] of supernatant was transferred to a 384 Greiner Bio-one non-binding low volume plate and […] of IL-1a HTRF reagent (Cisbio, 62MIL1APEH) was added and incubated at room temperature overnight. The plates were read on an EnVision plate reader (PerkinElmer). Cell viability was measured by adding 20ul Cell Titer Glo to the original plate and running a luminescence read on the EnVision. The quantified IL-1a signal for each siRNA gene-targeted well was divided by the median of the negative control wells and multiplied by 100 to achieve a negative control normalized value for each well/siRNA. This normalized value was then used to generate a robust z-score by first taking the log of each value and then by subtracting the median and dividing by the […].

Row | Sequence | z-score
1 | GGUUUGAAUCAAAUUGUACTT against Hyou1 | -1.12 (inactive)
2 | CCACAUGAGUGGACCUACGTT against Arid3c | -1.33 (inactive)
3 | CGGUCUAAAUUUCCGGUCATT against Elane | -0.205 (inactive)
4 | GGAUGUCUUUGUUCACCAGTT against Ybx2 | -0.267 (inactive)
5 | CCUGUUAAUUGAUUACCUUTT against Pla2r1 | 1.03 (inactive)
6 | GACAAGCUGUGGAGAAGUGTT against Lce1b | 0.298 (inactive)
7 | GCCACGUUCAAACAGUACCTT against Slc1a7 | 3.94 (active)
8 | GGGUGACAGGGCAUGAGAATT against Macroh2a3 | 0.611 (inactive)
9 | GGCAGCAUGAUUAUUUCAATT against Gm4861 | -0.0747 (inactive)
10 | GCAAGAUGAGAAGGAUUUUTT against Zfp691 | 0.591 (inactive)
11 | GGUUUAUGGGACAGUUUUUTT against Plk2 | 5.58 (active)
12 | GGAGUUUUCAGCAACAAAUTT against Fgf5 | -0.829 (inactive)
13 | GGCUCAUCAGAUGUAAACATT against Efcab6 | -2.13 (active)
14 | GCUAGUGACUUUGAGAUUGTT against Msh5 | -0.75 (inactive)
15 | GGAGGUUUUCCGAAGUAUUTT against Pnpt1 | 1.2 (inactive)
16 | CGACUACAAUGGGCUCAAGTT against Kifc3 | -2.1 (active)
17 | GGUUCAGACACCACUUCAGTT against Bgn | 2.56 (active)
18 | CCAAAUAUGUACUUCAUGGTT against Adipor1 | -0.147 (inactive)
19 | GGAGAAAAACAUCAUUGAATT against Reck | -0.102 (inactive)
20 | GGCAUUUAAAACUCAUUGUTT against G6pdx | -1.47 (inactive)
21 | GGAACAGCGGCUAACUUAUTT against Asic4 | 1.4 (inactive)
22 | GGUUGUUCUUAACAUAACCTT against Ginm1 | 0.0306 (inactive)
23 | GGCCCUAGAAAUAAUCUGCTT against Anks4b | 0.0338 (inactive)
24 | GGAGUUCAUUGAUCAUUCUTT against Ndufb5 | 2.21 (active)
25 | GGAGUAGCAAAGAACUGCUTT against Arpc4 | -0.762 (inactive)
26 | GGGAAGAAAUCCAAGAAGATT against Cnpy3 | -0.836 (inactive)
27 | GGCAGCGAUUGACAAAAUGTT against Eefsec | -0.756 (inactive)
28 | GGGCUUCUUCUGCUAUGACTT against Plppr2 | -2.2 (active)
29 | GGUAGAGGAUCUCUCUAAATT against Fbxo44 | -0.444 (inactive)
